This passage reports Percent Effect results from ChEMBL document CHEMBL3988442, “University of Dundee, Small-Polar-MMV Screening Library” (2021).

What all share (set-up): scale not given: direction of the effect not stated beside the values
For assay [1], the target named is Protein translocase subunit SecA (Escherichia coli (strain K12)) (UniProt P10408). In words: Assay to Identify E. coli SecA ATPase Inhibitors. To be noted: 30 µM. Type of assay: functional.
In assay [2] the target is T1, Ubiquitin-activating enzyme e1, putative (Leishmania donovani (strain BPK282A1)) (UniProt E9BSI1).
T1 sequence (whole entry): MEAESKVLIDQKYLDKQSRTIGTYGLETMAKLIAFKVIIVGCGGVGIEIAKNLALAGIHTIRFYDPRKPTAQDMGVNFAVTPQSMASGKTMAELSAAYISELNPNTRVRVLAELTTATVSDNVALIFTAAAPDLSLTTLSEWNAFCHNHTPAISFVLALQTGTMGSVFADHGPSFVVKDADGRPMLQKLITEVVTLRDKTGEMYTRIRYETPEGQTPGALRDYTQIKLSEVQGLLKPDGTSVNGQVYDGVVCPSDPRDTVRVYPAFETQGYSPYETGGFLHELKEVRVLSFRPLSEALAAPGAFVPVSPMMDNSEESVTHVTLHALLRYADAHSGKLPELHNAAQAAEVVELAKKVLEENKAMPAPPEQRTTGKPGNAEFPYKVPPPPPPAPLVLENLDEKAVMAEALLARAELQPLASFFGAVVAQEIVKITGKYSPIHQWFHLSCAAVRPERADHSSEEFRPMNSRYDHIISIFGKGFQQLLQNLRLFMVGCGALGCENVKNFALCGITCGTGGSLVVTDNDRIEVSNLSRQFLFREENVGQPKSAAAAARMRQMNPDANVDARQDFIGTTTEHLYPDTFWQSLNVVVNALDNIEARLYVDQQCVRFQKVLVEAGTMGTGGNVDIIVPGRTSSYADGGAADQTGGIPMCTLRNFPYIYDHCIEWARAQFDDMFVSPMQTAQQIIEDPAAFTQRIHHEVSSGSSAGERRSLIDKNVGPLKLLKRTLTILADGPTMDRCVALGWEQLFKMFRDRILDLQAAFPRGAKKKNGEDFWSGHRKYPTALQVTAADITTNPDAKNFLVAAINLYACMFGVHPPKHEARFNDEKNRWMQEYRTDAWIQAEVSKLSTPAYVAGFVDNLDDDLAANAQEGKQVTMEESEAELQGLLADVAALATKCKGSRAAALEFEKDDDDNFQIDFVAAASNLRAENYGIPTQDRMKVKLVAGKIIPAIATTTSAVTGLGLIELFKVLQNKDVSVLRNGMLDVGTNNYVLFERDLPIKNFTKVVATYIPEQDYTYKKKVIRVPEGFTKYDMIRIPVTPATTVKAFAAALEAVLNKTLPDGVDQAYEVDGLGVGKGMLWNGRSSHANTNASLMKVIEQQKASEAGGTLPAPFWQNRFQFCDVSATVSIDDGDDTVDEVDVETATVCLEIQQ
Kind of assay: Leishmania donovani Ubiquitin Activating Enzyme (LdE1). Type of assay: functional. To be noted: 30 µM.

Assay [3] deals with AMP-activated protein kinase, AMPK (Homo sapiens) (UniProt P54646+O43741+P54619+Q9UGJ0+Q9Y478+Q13131+Q9UGI9). Kind of assay: AMP-dependent Kinase enzyme assay. An in vitro enzyme assay that detects ADP turnover that is directly proportional to AMPK activity. This uses naive AMPK that is activated during the assay with MK-8722. Type of assay: functional. To be noted: 30 µM.
In assay [4] the target is Sialic acid-binding Ig-like lectin 9 (Homo sapiens) (UniProt Q9Y336). Kind of assay: Hs-Siglec9 ALPHAscreen SOP 20170721. To be noted: 10 µM.
Chain of Sialic acid-binding Ig-like lectin 9 (Homo sapiens) (Q9Y336 whole entry): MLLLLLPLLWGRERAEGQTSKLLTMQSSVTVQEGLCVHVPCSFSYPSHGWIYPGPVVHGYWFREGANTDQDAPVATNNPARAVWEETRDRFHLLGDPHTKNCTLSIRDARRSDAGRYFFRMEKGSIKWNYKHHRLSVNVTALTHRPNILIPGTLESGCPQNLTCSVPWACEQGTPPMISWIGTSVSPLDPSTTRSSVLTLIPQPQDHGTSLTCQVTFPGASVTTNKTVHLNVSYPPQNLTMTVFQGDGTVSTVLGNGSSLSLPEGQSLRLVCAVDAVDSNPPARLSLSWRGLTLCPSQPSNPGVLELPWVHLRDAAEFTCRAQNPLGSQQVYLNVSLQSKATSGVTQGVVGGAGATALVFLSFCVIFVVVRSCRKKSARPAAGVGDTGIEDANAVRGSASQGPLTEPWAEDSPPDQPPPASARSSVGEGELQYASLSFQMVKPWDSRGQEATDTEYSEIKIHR
For another assay, the system named is Trypanosoma cruzi. In words: Trypanosoma cruzi phosphomannomutase and mannose-1-phosphate guanylyltransferase assay. In kind it is functional. To be noted: 10 µM.
Assay [5] concerns the target T2, Arginase-2, mitochondrial (Homo sapiens) (UniProt P78540).
T2 sequence (whole entry): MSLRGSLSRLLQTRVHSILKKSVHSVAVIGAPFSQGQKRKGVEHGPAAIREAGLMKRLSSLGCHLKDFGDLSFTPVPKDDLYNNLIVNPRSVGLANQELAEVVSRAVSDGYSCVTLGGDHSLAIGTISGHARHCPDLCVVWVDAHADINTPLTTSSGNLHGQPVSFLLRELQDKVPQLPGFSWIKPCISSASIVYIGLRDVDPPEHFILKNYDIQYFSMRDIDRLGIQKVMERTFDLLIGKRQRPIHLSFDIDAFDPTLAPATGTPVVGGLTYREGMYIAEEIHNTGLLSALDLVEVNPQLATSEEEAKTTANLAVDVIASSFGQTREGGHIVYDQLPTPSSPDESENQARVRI
Kind of assay: in vitro enzyme assay to detect the production of urea directly proportional to the activity of Arginase II. Further: in the data most compounds retested in dose-response had high values. In kind it is functional. To be noted: 33.3 µM.

Assay [6] deals with T3, Proteasome subunit beta (Trypanosoma cruzi) (UniProt O96673).
T3 sequence (whole entry): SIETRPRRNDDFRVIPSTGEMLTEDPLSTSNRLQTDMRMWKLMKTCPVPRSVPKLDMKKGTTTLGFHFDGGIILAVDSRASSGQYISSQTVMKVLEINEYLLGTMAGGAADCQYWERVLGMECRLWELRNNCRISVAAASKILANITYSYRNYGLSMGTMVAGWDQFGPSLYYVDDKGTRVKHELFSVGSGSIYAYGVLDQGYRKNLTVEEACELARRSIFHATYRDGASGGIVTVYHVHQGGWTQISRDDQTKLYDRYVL
Kind of assay: Trypanosoma cruzi proteasome chymotrypsin-like activity (TcProtChymo) assay. Further: in the data most compounds retested in dose-response had high values. In kind it is functional. To be noted: 9.37 µM.

The species entered for the next assay is Homo sapiens. Kind of assay: To identify inhibition of the IFN signalling (Jak-Stat) pathway via expression of an eGFP reporter gene under the control of an IFN-stimulated response element (ISRE) containing MxA promoter. Type of assay: functional. To be noted: 30 µM. For orientation: In a reporter assay the amount or activity of a reporter protein is the signal.

Assay [7] concerns the target T4, Tyrosyl-tRNA synthetase, putative (Trypanosoma cruzi (strain CL Brener)) (UniProt Q4DSP6).
T4 sequence (whole entry): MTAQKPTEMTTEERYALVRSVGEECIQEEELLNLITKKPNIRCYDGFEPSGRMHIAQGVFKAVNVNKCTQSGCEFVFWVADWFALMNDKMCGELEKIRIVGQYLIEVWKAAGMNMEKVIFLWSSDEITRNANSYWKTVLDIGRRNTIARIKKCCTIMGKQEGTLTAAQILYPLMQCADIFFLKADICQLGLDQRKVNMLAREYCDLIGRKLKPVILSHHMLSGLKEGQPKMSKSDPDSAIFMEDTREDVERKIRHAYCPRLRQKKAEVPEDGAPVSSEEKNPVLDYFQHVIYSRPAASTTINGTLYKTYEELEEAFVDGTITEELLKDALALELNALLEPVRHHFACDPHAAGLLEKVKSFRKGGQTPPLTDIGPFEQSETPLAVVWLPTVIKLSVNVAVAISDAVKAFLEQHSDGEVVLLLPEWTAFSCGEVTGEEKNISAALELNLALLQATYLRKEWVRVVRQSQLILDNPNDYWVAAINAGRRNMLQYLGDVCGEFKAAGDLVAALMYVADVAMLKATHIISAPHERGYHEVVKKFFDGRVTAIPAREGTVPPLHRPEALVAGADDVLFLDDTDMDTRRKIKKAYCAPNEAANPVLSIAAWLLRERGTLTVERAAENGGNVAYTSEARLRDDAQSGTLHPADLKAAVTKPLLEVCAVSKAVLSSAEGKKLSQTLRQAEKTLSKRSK
In words: Trypanosoma cruzi tyrosyl tRNA synthetase (TcYRS) _High Tyrosine SOP. Further: in the data most compounds retested in dose-response had high values. Type of assay: functional. To be noted: 30 µM.

Assay [8] concerns the target T4, Tyrosyl-tRNA synthetase, putative (Trypanosoma cruzi (strain CL Brener)). In words: Trypanosoma cruzi tyrosyl tRNA synthetase (TcYRS) SOP. Type of assay: functional. To be noted: 30 µM.
Assay [9] addresses Chromo domain-containing protein 1 (Saccharomyces cerevisiae (strain ATCC 204508 / S288c) (Baker's yeast)) (UniProt P32657). In words: ScCHD-1 Enzyme Inhibition Assay. Further: in the data most compounds retested in dose-response had high values. In kind it is functional. To be noted: 30 µM.

For some assays here: Results with a measured potency or affinity are listed apart.

Chain of Protein translocase subunit SecA (Escherichia coli (strain K12)) (P10408 whole entry): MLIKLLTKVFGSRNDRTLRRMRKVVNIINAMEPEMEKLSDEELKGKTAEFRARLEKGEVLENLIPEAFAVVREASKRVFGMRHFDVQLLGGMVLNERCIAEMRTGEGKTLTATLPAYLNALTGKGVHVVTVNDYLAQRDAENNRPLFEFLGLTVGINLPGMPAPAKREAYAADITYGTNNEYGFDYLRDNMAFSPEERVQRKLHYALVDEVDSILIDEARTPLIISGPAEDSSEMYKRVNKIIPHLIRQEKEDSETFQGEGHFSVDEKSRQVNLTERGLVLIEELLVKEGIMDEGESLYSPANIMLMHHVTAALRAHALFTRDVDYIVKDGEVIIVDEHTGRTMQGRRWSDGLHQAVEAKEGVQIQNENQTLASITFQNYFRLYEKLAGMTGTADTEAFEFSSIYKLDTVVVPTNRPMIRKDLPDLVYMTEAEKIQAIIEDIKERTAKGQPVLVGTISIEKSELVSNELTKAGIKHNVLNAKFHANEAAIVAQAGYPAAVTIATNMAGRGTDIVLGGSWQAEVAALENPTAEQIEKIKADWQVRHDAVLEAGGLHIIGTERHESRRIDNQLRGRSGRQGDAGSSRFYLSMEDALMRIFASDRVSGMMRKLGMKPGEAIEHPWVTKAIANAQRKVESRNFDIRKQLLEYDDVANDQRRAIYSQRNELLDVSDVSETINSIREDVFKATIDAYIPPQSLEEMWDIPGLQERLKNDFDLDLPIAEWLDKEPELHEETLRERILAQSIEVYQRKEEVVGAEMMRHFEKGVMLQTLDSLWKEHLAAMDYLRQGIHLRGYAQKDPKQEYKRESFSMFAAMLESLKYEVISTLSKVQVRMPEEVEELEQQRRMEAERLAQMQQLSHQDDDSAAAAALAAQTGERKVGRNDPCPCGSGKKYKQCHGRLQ
Chain of Chromo domain-containing protein 1 (Saccharomyces cerevisiae (strain ATCC 204508 / S288c) (Baker's yeast)) (P32657 whole entry, the tested form may be a part): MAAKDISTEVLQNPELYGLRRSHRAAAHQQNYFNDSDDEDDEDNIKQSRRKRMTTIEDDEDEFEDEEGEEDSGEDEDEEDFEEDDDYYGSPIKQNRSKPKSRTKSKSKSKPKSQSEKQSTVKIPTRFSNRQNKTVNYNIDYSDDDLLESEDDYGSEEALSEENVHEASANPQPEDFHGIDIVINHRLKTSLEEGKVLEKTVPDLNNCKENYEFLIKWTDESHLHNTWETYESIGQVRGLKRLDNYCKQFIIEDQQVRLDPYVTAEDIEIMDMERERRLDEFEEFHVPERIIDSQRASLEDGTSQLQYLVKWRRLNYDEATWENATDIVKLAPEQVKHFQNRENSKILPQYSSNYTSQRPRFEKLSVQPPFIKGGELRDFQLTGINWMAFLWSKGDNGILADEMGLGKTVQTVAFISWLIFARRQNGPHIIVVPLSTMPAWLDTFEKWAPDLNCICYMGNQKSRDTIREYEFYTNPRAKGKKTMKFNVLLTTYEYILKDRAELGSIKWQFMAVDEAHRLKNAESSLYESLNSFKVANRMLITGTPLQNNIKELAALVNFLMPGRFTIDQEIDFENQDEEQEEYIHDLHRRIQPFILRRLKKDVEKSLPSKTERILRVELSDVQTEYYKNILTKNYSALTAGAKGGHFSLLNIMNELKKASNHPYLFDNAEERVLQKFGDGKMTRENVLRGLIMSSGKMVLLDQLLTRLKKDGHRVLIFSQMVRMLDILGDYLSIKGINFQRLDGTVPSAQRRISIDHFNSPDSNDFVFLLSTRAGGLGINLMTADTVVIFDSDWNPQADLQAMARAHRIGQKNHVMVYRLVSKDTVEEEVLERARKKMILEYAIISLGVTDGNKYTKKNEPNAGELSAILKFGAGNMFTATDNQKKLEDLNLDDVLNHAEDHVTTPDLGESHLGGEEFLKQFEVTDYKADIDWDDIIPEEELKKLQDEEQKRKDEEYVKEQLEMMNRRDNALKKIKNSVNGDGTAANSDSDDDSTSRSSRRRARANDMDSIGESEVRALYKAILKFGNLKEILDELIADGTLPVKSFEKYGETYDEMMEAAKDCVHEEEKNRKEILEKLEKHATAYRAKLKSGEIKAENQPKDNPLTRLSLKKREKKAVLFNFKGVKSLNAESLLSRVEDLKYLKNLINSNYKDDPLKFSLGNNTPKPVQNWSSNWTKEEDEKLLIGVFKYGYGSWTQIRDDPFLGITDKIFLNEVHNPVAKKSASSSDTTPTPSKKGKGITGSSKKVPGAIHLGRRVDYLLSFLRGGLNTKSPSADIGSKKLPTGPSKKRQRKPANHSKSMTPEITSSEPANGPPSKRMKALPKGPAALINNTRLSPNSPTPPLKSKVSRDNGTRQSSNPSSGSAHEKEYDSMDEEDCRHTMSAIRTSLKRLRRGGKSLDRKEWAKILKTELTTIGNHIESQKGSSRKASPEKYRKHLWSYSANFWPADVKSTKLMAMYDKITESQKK

Turning to `Cn1cc(CN2CCc3c(nc(-c4ccccn4)[nH]c3=O)C2)cn1`, the Percent Effect is -4.53% in assay [1]; 2.67% in assay [2]; 8.84% in assay [3]; 5.72% in assay [4]; -2.56% in the assay with Trypanosoma cruzi; -1.17% in assay [5]. Further, the Percent Effect in assay [6] was 6.78%; in the assay listed under Homo sapiens, -0.565%; in assay [7] it was 12.8%; in [8] it was 19.2%; in assay [9], -1.71%.

As to `CNC(=O)c1cccc(NC(=O)CN2CCN(S(C)(=O)=O)CC2)c1`, the Percent Effect in [1] is -3.07%; in assay [2], 18.9%; in assay [3], -6.24%; in assay [4], 18.5%; in the assay on Trypanosoma cruzi, 5.57%; in assay [5], 4.22%. The Percent Effect in [6] is 13.8%; in the assay listed under Homo sapiens it was 8.76%; in [7], 5.38%; in [8], 16.1%; in [9] it was -3.08%.

For the molecule `Cc1ccccc1N1CCCN(C(=O)CCCS(N)(=O)=O)CC1`, the Percent Effect in assay [1] was -0.353%; in assay [2], 8.22%; in assay [3] it was 25.9%; in assay [4] it was 2.05%; in the assay on Trypanosoma cruzi it was -8.62%; in assay [5], 2.73%. In addition, the Percent Effect in assay [6] is 23.8%; in the assay filed under Homo sapiens, 28.3%; in assay [7], 3.23%; in assay [8] it was 2.5%; in assay [9], -13.8%.

With `Cc1nn(C)c(C)c1CC(=O)N1CCCC(n2ccnc2)C1` (stereo not given), the Percent Effect in assay [1] is -1.6%; in [2] it was -5.26%; in [3], -1.17%; in [4] it was -5.34%; in the assay on Trypanosoma cruzi it was -3.27%; in assay [5] it was 1.8%. For the same molecule, the Percent Effect was -0.592% in [6]; -1.26% in the assay listed under Homo sapiens; 1.48% in assay [7]; -1.24% in [8]; -1.5% in assay [9].

Take `O=C(N1CCCC1)N1CCc2ncnc(C3CCOC3)c2CC1` (stereo not given): the Percent Effect in [1] was 2.86%; in assay [2], -2.67%; in [3], 9.11%; in assay [4] it was 2.99%; in the assay with Trypanosoma cruzi, -0.591%; in assay [5] it was 3.5%. Moreover, the Percent Effect in assay [6] is 7.14%; in the assay listed under Homo sapiens it was 3.4%; in [7] it was 3.19%; in [8], -1.28%; in [9], -1.1%.

In the case of `CSC(C)C(=O)N1CCCN(Cc2cnn(C(C)C)c2)CC1` (stereo not given), the Percent Effect in assay [1] was 1.59%; in [2], 21.6%; in assay [3], -6.76%; in assay [4], -4.41%; with Trypanosoma cruzi, -10.3%; in assay [5] it was 2%. In addition, the Percent Effect in assay [6] is 19.1%; in the assay filed under Homo sapiens, 7.04%; in assay [7], 8.37%; in assay [8], 11.1%; in [9] it was -4.54%.

Take `OC1(Cn2ccc3ccncc32)CCN(Cc2ccccn2)CC1`: the Percent Effect in assay [1] was 0.875%; in assay [2], 6.76%; in assay [3] it was 1.5%; in assay [4], 0.0823%; with Trypanosoma cruzi, -10.7%; in assay [5], 2.55%. Moreover, the Percent Effect in [6] was 8.42%; in the assay listed under Homo sapiens, 17.6%; in [7], -1.07%; in [8], 9.09%; in assay [9], -2.25%.

On to `CN(C)Cc1nc(C(C)(C)NC(=O)C2CC(=O)N(CC3CC3)C2)no1` (stereo not given), for which the Percent Effect in [1] is -8.14%; in assay [2], 5.41%; in assay [3], 0.168%; in assay [4], 2.33%; with Trypanosoma cruzi, -3.44%; in [5], 3.14%. Also, the Percent Effect in assay [6] was -3.77%; in the assay listed under Homo sapiens, 22.2%; in [7], 1.98%; in assay [8] it was 1.22%; in [9], 4.96%.

`CC(C)Cc1noc(CN(C)C(=O)C2COc3ccccc3C2)n1` (stereo not given): the Percent Effect was -3.93% in assay [1]; 5.2% in assay [2]; -1.17% in [3]; 6.48% in assay [4]; -0.0983% with Trypanosoma cruzi; -27.6% in [5]. Also, the Percent Effect in assay [6] is 14.3%; in the assay filed under Homo sapiens it was -9.36%; in assay [7], -1.07%; in assay [8] it was 13.6%; in [9], 0.431%.

`O=C1CCCCN1c1cccc(CNC2CCCC2)c1`: the Percent Effect is -1.28% in assay [1]; 0% in assay [2]; 5.47% in [3]; 3.26% in assay [4]; 2.06% in the assay with Trypanosoma cruzi; 2.74% in [5]. The Percent Effect in assay [6] was 8.49%; in the assay filed under Homo sapiens, -9.59%; in [7] it was 2.86%; in assay [8] it was 7.06%; in assay [9], -7.72%.
